Source: PubChem BioAssay
A selection: hits, their analogues and other compounds. The true share with any hit is near 11%.
USP30 block: inhibitors of human USP30 deubiquitinase | purified USP30, Ub-rhodamine cleavage fluorescence | inhibition, % at 25 µM | 5.3% of 47,000 active
USP17 block: inhibitors of human USP17 deubiquitinase. inhibition, % at 50 µM. 6.5% of 47,000 active. purified USP17, Ub-rhodamine cleavage fluorescence, 3 h
USP28 inh: inhibitors of human USP28 deubiquitinase | inhibition, % at 25 µM | 3% of 47,000 active | purified USP28, Ub-rhodamine cleavage fluorescence, 30 min | AID 1645857, 2021 | Ubiquitin carboxyl-terminal hydrolase 28 (Homo sapiens), Q96RU2
A number is an active result; n = inactive. No stated cut-off is given here; in the data, active means inhibition above about 30%; inactive means the rest.

SMILES | USP30 block | USP17 block | USP28 inh
O=C(CSc1cc(N2CCCCC2)ncn1)Nc1ccc2c(c1)OCCO2 | n | n | 49
N#Cc1cccc(NC(=O)/C=C/c2cccc3ccccc23)c1 | n | 35 | n
O=C(CCC1CCCCC1)N1CCN(c2ncnc3c2nnn3Cc2ccccc2)CC1 | 32 | n | n
COc1ccc(-c2cn3cccnc3n2)cc1NC(=O)c1cccc(C)c1 | n | n | n
COc1cccc(C2C3=C(CC(c4ccc(Cl)cc4)CC3=O)Nc3ccccc3N2C(=O)c2ccccc2)c1 (centres undefined) | n | n | n
CCc1c(C)sc(NC(=O)c2ccccc2)c1C(=O)N1CCOCC1 | n | n | n
COc1cccc(CNC(=O)CN2C(=O)c3ccccc3C2c2c[nH]c3ccccc23)c1 (centres undefined) | n | n | n
CNc1nc(C2CCN(C)CC2)nc2c1CCN(C(=O)Cc1c[nH]c3ccccc13)C2 | n | n | n
N#Cc1ccc(S(=O)(=O)Nc2ccccc2Oc2ccccc2)cc1 | n | n | n
Cc1ccc(NC(=O)N2C[C@H]3CN(C(C)C)CC[C@H]32)cc1 | n | n | n
CC(=O)OCCc1c(C)nc2c(C#N)cnn2c1N1CCCC1 | n | n | n
Cc1nccc(N2CCC(c3c(C(=O)N(C)C)sc4nccnc34)CC2)n1 | 30 | n | n
O=C(CN1C(=O)COc2ccc(Cl)cc21)Nc1cccc2ncccc12 | n | 60 | n
O=C(NCc1ccc(F)cc1)c1noc2c1CCc1sccc1-2 | n | n | n
CC(=O)c1ccc(NC(=O)C2CC(=O)Nc3nc(SCc4ccccc4)nn32)cc1 (centres undefined) | n | n | n
